Results on seven molecules are retold here after PubChem BioAssay (NCATS).

Assay [1] has as its target Glucocorticoid receptor (Homo sapiens) (UniProt P04150). Nature of the assay: qHTS assay for small molecule agonists of glucocorticoid receptor signaling (AID 588532; active = well fitted curve in the direction sought with a large enough effect in the signal ratio, with a control signal flat; the % refers to the signal ratio;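 note: 100% = dexamethasone at 0.1 µM and 0% = DMSO only wells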). Conditions: HeLa MMTV-bla, beta-lactamase ratio, agonist, 18 h; stronger effect = higher value; percent of dexamethasone control, DMSO zero. The method, boiled down:
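Quantitative HTS using CellSensor MMTV-bla HeLa cells in charcoal/dextran-treated serum; compounds tested up to 92 uM. After 18 h at 37 C, CCF4 dye reported reporter induction.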

Assay [2] shares this target. Nature of the assay: qHTS assay for small molecule antagonists of glucocorticoid receptor signaling (AID 588533; active = well fitted inhibition curve with a large enough effect in the signal ratio, with a control signal flat, not every such curve was filed as active; the % refers to the signal ratio;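 note: cells stimulated with 2 nM dexamethasone as agonist; % is set by controls: 0 for no effect and ±100 for the full control effect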). The conditions noted are these: HeLa MMTV-bla, GRE beta-lactamase ratio, antagonist mode, 18 h; series mostly up to 76.8 µM. The method, boiled down: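 Antagonist-mode qHTS: compound titrations added to GRE-bla HeLa cells, then dexamethasone 2 nM final; 18 h, 37 C. CCF4 FRET fluorescence normalized to dexamethasone and DMSO; IC50 from Hill fit.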

Assay [3] is described as follows: qHTS assay for small molecule antagonists of peroxisome proliferator-activated receptor delta signaling (AID 588535; active = well fitted inhibition curve with a large enough effect in the signal ratio, with a control signal flat, not every such curve was filed as active; the % refers to the signal ratio;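 for max response: cells co-treated with a PPAR-delta agonist as stimulator during compound exposure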). Conditions: HEK293T PPARd-UAS-bla, beta-lactamase FRET ratio, 18 h; 460 nm channel. The essentials:
(§1)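 HEK293T PPAR-delta-UAS-bla cells, 4000/well, 2% charcoal/dextran FBS; 5 h 37 C; cpd titration; 18 h 37 C; CCF4 2 h RT; FI 460/530 nm; Hill fit → IC50, efficacy.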

For assay [4], the target named is Peroxisome proliferator-activated receptor delta (Homo sapiens) (UniProt Q03181). Described as above. The conditions noted are these: HEK293T PPARd-UAS-bla, beta-lactamase FRET ratio, 18 h; series mostly up to 76.7 µM. The essentials:
as §1

In assay [5] the target is Peroxisome proliferator-activated receptor gamma (Homo sapiens) (UniProt P37231). As to the kind of experiment: qHTS assay for small molecule agonists of peroxisome proliferator-activated receptor gamma signaling (AID 588536; active = well fitted curve in the direction sought with a large enough effect in the signal ratio, with a control signal flat, not every such curve was filed as active; the % refers to the signal ratio;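 note: 0% = DMSO basal wells and 100% = rosiglitazone at 2 µM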). The conditions noted are these: HEK293 PPARg-UAS-bla, beta-lactamase ratio, 16 h, percent of rosiglitazone response, DMSO as zero; series mostly up to 76.7 µM. The method, boiled down:
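GeneBLAzer PPAR-gamma-UAS-bla HEK293 cells in 1% charcoal/dextran-treated FBS medium were treated 16 h at 37 C with compounds. Beta-lactamase activity was read by CCF4 ratio (460/530 nm). Response was normalized to 2 uM rosiglitazone (100%) and DMSO, then Hill-fitted for EC50 and efficacy.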

Assay [6] shares this target. Nature of the assay: qHTS assay for small molecule antagonists of peroxisome proliferator-activated receptor gamma signaling (AID 588537; active = well fitted inhibition curve with a large enough effect in the signal ratio, with a control signal flat, not every such curve was filed as active; the % refers to the signal ratio;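 note: reporter cells co-stimulated with 50 nM rosiglitazone agonist during compound treatment; % of control where 0% means no effect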). Conditions: HEK293 PPARg-UAS-bla, beta-lactamase ratio, antagonist mode; series mostly up to 76.8 µM. The essentials: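 Antagonist mode, beta-lactamase reporter in HEK293; charcoal/dextran FBS 1%; 3000 cells/well, 37 C 6-6.5 h; cpd titration + rosiglitazone 50 nM final, 16 h 37 C; CCF4, 2 h RT; 460/530 nm; Hill fit → IC50, efficacy.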

For assay [7], the target named is Vitamin D3 receptor (Homo sapiens) (UniProt P11473). As to the kind of experiment: qHTS assay for small molecule antagonists of vitamin D receptor signaling (AID 588541).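 Note: receptor activated by calcitriol during compound treatment; % is set by controls: 0 for no effect and ±100 for the full control effect.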 Conditions: HEK293T VDR-UAS-bla, beta-lactamase ratio, antagonist mode; series mostly up to 76.7 µM. The method, boiled down:
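Antagonist-mode beta-lactamase reporter assay: HEK293T VDR-UAS-bla cells were exposed to titrated compound alongside 1-alpha,25-dihydroxyvitamin D3 at 3 nM final for 16 h. Values were normalized to the 50 nM agonist control and DMSO basal, with IC50 and efficacy from Hill equation fits.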

The target is the same in assay [8]. Nature of the assay: qHTS assay for small molecule agonists of vitamin D receptor signaling (AID 588543).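 Note: 0% = DMSO basal and 100% = reference agonist control.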 The conditions noted are these: HEK293T VDR-UAS-bla, beta-lactamase ratio, 16 h; series mostly up to 76.8 µM. The essentials: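 Measured: β-lactamase reporter activity (CCF4, 405 nm excitation, 460/530 nm emission) in HEK293T VDR-UAS-bla cells after 16 h compound exposure at 37 °C. Normalization against 50 nM 1α,25-dihydroxyvitamin D3 and DMSO; Hill-fit EC50.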

The nature of assay [9]: qHTS assay for small molecule agonists of retinoid X receptor alpha signaling (AID 588544).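 For activation: 0% = DMSO basal wells and 100% = reference agonist.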 The conditions noted are these: HEK293T RXRa-UAS-bla, beta-lactamase reporter, 18 h; 530 nm emission.
The target of assay [10] is Retinoic acid receptor RXR-alpha (Homo sapiens) (UniProt P19793). The description is as above. The conditions noted are these: HEK293T RXRa-UAS-bla, beta-lactamase reporter, 18 h; series mostly up to 76.7 µM.
Assay [11] has as its target Thyroid hormone receptor beta (Homo sapiens) (UniProt P10828). As to the kind of experiment: qHTS assay for small molecule agonists of thyroid hormone receptor beta signaling (AID 588545).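 Note: 0% = DMSO only and 100% = 10 nM T3.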 Conditions: TR-UAS-bla GripTite HEK 293, beta-lactamase ratio, agonist mode, 18 h, percent of T3 response, DMSO as zero; series mostly up to 76.7 µM. The method, boiled down:
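Efficacy and EC50 values derive from Hill fits of qHTS titration data, normalized to 10 nM T3 and DMSO-only wells. HEK 293 reporter cells were stimulated for 18 hrs at 37 C, with beta-lactamase activity measured by CCF4 fluorescence.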

Assay [12] can be described thus: qHTS assay for small molecule antagonists of retinoid X receptor alpha signaling (AID 588546; active = well fitted inhibition curve with a large enough effect in the signal ratio, with a control signal flat, not every such curve was filed as active; the % refers to the signal ratio;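 note: cells stimulated with 9-cis-retinoic acid as agonist; % is set by controls: 0 for no effect and ±100 for the full control effect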). Conditions: HEK293T RXRa-UAS-bla, beta-lactamase ratio, antagonist mode; measured here: W530 green channel, cytotoxicity proxy. The method, boiled down:
(§2)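 Beta-lactamase reporter inhibition, read as CCF4 fluorescence ratio (ex 405, em 460/530 nm) after 2 h at RT. HEK293T UAS-bla cells, 2500/well, were stimulated with 9-cis-RA at 500 or 100 nM final alongside test compound for 18 h at 37 C.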

The target of assay [13] is Retinoic acid receptor RXR-alpha (Homo sapiens) (UniProt P19793). Described as above. The conditions noted are these: HEK293T RXRa-UAS-bla, beta-lactamase ratio, antagonist mode. The essentials:
as §2

Assay [14] addresses Voltage-gated inwardly rectifying potassium channel KCNH2 (Homo sapiens) (UniProt Q12809). As to the kind of experiment: qHTS Assay for Small Molecule Inhibitors of the Human hERG Channel Activity (AID 588834; active = well fitted inhibition curve with a large enough effect;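 note: top concentration of the series differs between compounds; % is set by controls: 0 for no effect and ±100 for the full control effect; lower thallium flux fluorescence means stronger hERG block; nearly all actives have a fitted effect of over 50% in size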). Conditions: U2OS BacMam hERG, FluxOR thallium flux fluorescence; series mostly up to 92.2 µM. The method, boiled down:
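Blockade is seen as reduced FluxOR thallium-flux fluorescence in U2OS cells expressing hERG from a BacMam construct, in Opti-MEM with 2% FCS. Concentration-response data fitted to the Hill equation for AC50.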

Assay [15] is described as follows: qHTS assay for small molecule agonists of the antioxidant response element (ARE) signaling pathway (AID 651741; active = well fitted activation curve with a large enough effect in the signal ratio; the % refers to the signal ratio; note: potency is the fitted concentration of half-maximal effect; for activation: % of control where 0% means no effect). Conditions: HepG2 ARE-bla reporter, beta-lactamase FRET ratio, 16 h; series mostly up to 96 µM. The essentials:
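Quantitative HTS in HepG2 cells stably expressing an ARE-beta-lactamase reporter; 16 h compound exposure at 37 C, followed by 2 h room-temperature incubation with LiveBLAzer B/G FRET substrate and fluorescence measurement.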

The nature of assay [16]: qHTS assay for small molecule activators of the p53 signaling pathway (AID 651743; active = well fitted activation curve with a large enough effect in the signal ratio, not every such curve was filed as active; the % refers to the signal ratio; note: % of control where 0% means no effect). Conditions: HCT-116 p53RE-bla, beta-lactamase FRET ratio, 16 h; stronger effect = higher value. The essentials:
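Read-out is fluorescence intensity from the LiveBLAzer B/G FRET substrate, added for 2 hours at room temperature after HCT-116 p53RE-bla cells had been incubated with compounds for 16 hours at 37 C.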

Assay [17] in a line: qHTS assay for small molecule activators of the nuclear factor-kappa B (NF-kB) signaling pathway (AID 651749; active = well fitted activation curve with a large enough effect in the signal ratio; the % refers to the signal ratio; note: % of control where 0% means no effect). The conditions noted are these: NF-kB-bla ME-180 cells, beta-lactamase FRET ratio, 16 h; stronger effect = higher value. The essentials: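 Readout: beta-lactamase reporter driven by an NF-kB response element, detected fluorescently as loss of FRET. Cells were the ME-180 line, treated 16 hr at 37C with pin-transferred compound.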

Assay [18] deals with Thyroid hormone receptor beta (Homo sapiens) (UniProt P10828). As to the kind of experiment: qHTS assay for small molecule antagonists of thyroid hormone receptor beta signaling (AID 588547; active = well fitted inhibition curve with a large enough effect in the signal ratio, with a control signal flat, not every such curve was filed as active; the % refers to the signal ratio;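 note: cells stimulated with 0.4 nM T3 agonist during compound exposure; % is set by controls: 0 for no effect and ±100 for the full control effect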). Conditions: TR-UAS-bla HEK293, beta-lactamase ratio, antagonist mode, 18 h. The method, boiled down: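 Inhibition of T3-driven (0.4nM final) beta-lactamase reporter activity was measured over 0.59 nM to 92 uM compound after 18 h at 37 C. The cells were GripTite HEK293 TR-UAS-bla in charcoal/dextran-stripped serum, with CCF4 ratio read-out and IC50 from Hill fits.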

Records with an inconclusive call do not appear. Activity calls are given as the source filed them. Unless noted, calls come from the whole dose curve.

Peroxisome proliferator-activated receptor delta (Homo sapiens), sequence (Q03181 whole entry, looked up): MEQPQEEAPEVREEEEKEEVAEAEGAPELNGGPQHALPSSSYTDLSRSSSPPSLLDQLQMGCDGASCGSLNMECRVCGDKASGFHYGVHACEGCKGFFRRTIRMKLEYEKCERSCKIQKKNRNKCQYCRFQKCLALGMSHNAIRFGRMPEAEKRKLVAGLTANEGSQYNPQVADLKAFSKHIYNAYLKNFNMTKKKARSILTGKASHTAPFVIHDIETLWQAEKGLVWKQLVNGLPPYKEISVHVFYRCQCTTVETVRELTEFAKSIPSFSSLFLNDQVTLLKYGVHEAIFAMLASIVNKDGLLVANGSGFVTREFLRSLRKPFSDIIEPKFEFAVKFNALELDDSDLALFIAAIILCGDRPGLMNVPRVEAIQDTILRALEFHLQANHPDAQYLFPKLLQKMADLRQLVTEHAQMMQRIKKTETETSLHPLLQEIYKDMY
Vitamin D3 receptor (Homo sapiens), sequence (P11473 whole entry, looked up): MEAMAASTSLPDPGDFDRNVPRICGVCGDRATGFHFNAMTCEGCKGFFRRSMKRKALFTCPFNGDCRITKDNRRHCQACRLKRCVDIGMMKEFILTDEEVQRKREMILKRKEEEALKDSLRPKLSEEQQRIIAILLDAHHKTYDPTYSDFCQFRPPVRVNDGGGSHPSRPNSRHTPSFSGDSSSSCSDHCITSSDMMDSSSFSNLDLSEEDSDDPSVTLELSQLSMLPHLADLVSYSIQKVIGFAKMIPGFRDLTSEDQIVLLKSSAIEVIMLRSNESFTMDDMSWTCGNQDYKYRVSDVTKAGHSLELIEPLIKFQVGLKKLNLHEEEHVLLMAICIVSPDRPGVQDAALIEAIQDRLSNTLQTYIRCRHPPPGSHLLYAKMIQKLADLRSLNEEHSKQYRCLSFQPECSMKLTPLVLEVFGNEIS
Voltage-gated inwardly rectifying potassium channel KCNH2 (Homo sapiens), sequence (Q12809 whole entry, looked up): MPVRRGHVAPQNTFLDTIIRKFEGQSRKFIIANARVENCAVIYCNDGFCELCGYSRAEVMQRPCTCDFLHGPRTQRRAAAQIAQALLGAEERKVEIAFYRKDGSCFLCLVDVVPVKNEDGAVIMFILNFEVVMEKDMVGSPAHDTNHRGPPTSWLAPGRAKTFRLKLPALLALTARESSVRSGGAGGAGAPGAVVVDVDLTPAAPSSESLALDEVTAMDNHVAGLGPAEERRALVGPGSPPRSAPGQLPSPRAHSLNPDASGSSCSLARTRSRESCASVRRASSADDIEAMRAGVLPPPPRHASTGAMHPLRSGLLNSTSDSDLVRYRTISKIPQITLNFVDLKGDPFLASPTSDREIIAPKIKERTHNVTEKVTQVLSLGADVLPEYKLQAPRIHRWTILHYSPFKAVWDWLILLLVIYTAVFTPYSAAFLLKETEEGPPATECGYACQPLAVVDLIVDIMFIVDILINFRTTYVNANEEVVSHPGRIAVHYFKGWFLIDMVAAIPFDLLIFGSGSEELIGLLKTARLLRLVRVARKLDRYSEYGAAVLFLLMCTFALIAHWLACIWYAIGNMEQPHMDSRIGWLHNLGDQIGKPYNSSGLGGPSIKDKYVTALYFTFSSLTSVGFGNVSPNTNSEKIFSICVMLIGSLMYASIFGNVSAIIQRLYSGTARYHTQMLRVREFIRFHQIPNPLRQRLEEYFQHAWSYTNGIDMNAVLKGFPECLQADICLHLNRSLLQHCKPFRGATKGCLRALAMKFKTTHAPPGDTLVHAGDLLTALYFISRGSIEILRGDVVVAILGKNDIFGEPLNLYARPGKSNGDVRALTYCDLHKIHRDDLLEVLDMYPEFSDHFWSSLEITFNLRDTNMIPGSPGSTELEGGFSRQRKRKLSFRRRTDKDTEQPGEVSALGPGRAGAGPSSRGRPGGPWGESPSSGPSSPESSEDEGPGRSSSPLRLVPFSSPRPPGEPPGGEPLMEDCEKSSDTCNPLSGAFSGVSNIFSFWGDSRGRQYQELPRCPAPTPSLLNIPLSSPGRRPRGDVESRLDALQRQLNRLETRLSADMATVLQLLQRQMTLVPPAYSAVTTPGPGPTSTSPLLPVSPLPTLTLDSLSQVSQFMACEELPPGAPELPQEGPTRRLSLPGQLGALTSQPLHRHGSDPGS
Peroxisome proliferator-activated receptor gamma (Homo sapiens), sequence (P37231 whole entry, looked up): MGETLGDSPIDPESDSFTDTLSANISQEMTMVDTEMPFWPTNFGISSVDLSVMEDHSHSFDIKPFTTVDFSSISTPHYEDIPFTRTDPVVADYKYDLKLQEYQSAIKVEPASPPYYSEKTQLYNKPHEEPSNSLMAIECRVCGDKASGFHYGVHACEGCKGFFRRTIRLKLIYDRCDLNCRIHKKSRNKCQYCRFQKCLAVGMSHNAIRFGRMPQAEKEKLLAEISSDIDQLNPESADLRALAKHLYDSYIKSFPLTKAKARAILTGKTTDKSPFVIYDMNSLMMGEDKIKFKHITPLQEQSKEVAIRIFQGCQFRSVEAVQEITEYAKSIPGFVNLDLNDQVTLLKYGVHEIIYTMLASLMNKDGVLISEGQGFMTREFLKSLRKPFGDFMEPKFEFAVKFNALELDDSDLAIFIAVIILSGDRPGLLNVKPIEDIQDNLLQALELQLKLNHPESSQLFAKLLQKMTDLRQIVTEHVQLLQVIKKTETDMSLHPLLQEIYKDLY
Glucocorticoid receptor (Homo sapiens), sequence (P04150 whole entry, looked up): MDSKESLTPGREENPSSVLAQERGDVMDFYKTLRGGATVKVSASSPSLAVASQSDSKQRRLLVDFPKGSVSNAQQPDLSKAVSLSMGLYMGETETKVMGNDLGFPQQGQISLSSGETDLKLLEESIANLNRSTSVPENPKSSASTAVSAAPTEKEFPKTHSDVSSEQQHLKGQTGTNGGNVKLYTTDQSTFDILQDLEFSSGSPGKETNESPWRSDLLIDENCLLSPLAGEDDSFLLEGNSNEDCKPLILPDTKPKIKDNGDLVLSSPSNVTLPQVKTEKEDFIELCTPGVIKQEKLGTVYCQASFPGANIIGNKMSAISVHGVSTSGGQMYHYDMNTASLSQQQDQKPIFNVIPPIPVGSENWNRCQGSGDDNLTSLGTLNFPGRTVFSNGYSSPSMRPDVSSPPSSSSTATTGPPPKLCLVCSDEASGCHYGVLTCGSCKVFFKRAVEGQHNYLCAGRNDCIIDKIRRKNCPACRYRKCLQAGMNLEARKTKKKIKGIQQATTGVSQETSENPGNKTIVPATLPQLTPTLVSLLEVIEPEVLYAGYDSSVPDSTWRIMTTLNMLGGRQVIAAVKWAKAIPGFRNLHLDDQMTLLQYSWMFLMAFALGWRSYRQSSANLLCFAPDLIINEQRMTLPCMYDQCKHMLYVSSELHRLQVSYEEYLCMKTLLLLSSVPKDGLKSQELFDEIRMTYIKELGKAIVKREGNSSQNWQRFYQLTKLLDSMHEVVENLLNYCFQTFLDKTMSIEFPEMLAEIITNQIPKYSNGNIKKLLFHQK
Thyroid hormone receptor beta (Homo sapiens), sequence (P10828 whole entry, looked up): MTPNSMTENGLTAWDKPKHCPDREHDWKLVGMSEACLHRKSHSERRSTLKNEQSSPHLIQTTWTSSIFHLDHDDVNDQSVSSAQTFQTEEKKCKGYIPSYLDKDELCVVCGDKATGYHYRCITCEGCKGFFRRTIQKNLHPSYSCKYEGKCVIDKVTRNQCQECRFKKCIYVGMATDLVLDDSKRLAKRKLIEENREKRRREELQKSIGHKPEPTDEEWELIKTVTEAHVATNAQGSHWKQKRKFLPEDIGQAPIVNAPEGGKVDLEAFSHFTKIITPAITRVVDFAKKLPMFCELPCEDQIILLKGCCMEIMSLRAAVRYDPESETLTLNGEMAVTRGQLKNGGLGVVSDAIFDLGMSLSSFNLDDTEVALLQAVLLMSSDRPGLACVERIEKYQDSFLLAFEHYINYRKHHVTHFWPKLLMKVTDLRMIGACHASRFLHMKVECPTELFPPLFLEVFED
Retinoic acid receptor RXR-alpha (Homo sapiens), sequence (P19793 whole entry, looked up): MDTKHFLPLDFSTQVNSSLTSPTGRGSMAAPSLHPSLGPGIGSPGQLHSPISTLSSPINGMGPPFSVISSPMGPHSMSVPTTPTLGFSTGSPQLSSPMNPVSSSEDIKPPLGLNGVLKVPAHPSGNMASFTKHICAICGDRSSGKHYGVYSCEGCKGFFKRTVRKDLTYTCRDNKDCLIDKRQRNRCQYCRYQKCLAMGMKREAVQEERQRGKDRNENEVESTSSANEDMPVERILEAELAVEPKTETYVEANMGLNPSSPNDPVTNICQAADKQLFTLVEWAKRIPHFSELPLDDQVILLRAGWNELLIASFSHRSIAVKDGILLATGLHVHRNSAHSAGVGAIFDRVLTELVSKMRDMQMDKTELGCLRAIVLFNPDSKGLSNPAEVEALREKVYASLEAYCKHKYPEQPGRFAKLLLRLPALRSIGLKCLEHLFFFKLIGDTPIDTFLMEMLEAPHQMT

Take `Cc1cccc2sc(N)nc12`: the activation in assay [1] is -9.53% (inactive); in [16] it was 2.1% (inactive); in assay [17], 0.512% (inactive). Also, the result in assay [2], in assay [5], in assay [6], in [7], in assay [8] and in assay [10] was inactive. For the same molecule, the outcome in assay [11] was inactive. Also, the max response in [3] was 24.8%; in [9], -1.76%; in [12], -5.71%; in assay [13], 1.45% (inactive). In addition, the Potency entry in assay [4] and in [14] was “inactive” in each case. Besides, the Potency in assay [15] was 15 µM (active).

For `Cc1cc(C)cc(N)c1`, the results for the activation in assay [1], in assay [16] and in assay [17] were -0.353% (inactive), -1.89% (inactive) and 0.882% (inactive), respectively. The outcome in assay [2], in assay [5], in assay [6], in [7], in assay [8] and in assay [10] was inactive. Moreover, the result in [11] was inactive. For the same molecule, the max response in [3] was -0.443%; in assay [9], -7.06%; in assay [12] it was 1.47%; in [13], 9.88% (inactive). The Potency result in assay [4], in [14] and in [15] was “inactive” in each case.

In the case of `CC(C)N(C)C`, the activation in assay [1] was 0.0793% (inactive); in assay [16], -1.2% (inactive); in [17], -1.35% (inactive). In addition, the outcome in assay [2], in assay [5], in [6], in assay [8], in [10] and in [11] was inactive. The max response in assay [3] was -0.77%; in assay [9], -10.9%; in assay [12] it was -0.298%; in assay [13], 11.2% (inactive). The Potency result in assay [4], in assay [14] and in assay [15] was “inactive” throughout. Also, the activity change % (negative = inhibition) in assay [18] is -6.45% (inactive).

In the case of `O=[N+]([O-])c1ccc(CCO)cc1`, the figures for the activation in assay [1], in assay [16] and in assay [17] were -5.66% (inactive), -2.15% (inactive) and -0.318% (inactive), respectively. Also, the outcome in [2], in [5], in [6], in assay [7], in assay [8] and in assay [10] was inactive. For the same molecule, the result in assay [11] was inactive. The max response was 19.9% in [3], -1.7% in assay [9], -0.777% in assay [12] and 2.63% (inactive) in assay [13]. Moreover, the Potency entry in assay [4], in assay [14] and in assay [15] was “inactive” each time. Further, the activity change % (negative = inhibition) in assay [18] was 3.64% (inactive).

As to `C[C@@H]1O[C@@H](O[C@@H]2[C@@H](O)[C@H](OCCc3ccc(O)c(O)c3)O[C@H](CO[C@@H]3O[C@H](CO)[C@@H](O)[C@H](O)[C@H]3O)[C@H]2OC(=O)/C=C/c2ccc(O)c(O)c2)[C@H](O)[C@H](O)[C@H]1O`, the activation in assay [1] is 2.75% (inactive); in assay [16] it was -0.671% (inactive); in assay [17], -0.414% (inactive). Also, the outcome in assay [2], in assay [5], in assay [7], in assay [8], in [10] and in [11] was inactive. The max response was 20.8% in [3], 0.999% in assay [9], -0.609% in assay [12] and -6.94% (inactive) in [13]. The Potency entry in [4], in assay [14] and in [15] was “inactive” in each case. Further, the activity change % (negative = inhibition) in assay [18] is 4.68% (inactive).

On to `CC=C(Cl)Cl`, for which the figures for the activation in [1], in assay [16] and in assay [17] were -2.89% (inactive), -2.14% (inactive) and -0.14% (inactive), respectively. Further, the result in assay [2], in assay [5], in [6], in [10] and in assay [11] was inactive. Moreover, the max response in [3] is 24.9%; in assay [9], -16.9%; in assay [12], -7.38%; in assay [13], -5.31% (inactive). Besides, the Potency result in assay [4] and in [14] was “inactive” in each case. The activity change % (negative = inhibition) in assay [18] was -14.6% (inactive).

For `C1CCC2OC2C1` (stereo unspecified), the activation in assay [1] was -6.07% (inactive). Moreover, the result in assay [2], in assay [5], in assay [7], in assay [8], in assay [10] and in assay [11] was inactive. The max response in [3] is 38.4%; in [9], 6.92%; in assay [12], -13.8%; in [13] it was 6.91% (inactive). Moreover, the Potency entry in assay [4], in [14] and in assay [15] was “inactive” in each case. The activity change % (negative = inhibition) in assay [18] is 14.7% (inactive).
